Among the data in PubChem BioAssay AID743279 (National Center for Advancing Translational Sciences (NCATS), 2014) are activity change values, retold here.

Structures are written as SMILES. Hit rate of the full screen: of about 360,000 compounds, about 17,000 (4.7%) were called active. Not shown: some 5% with an inconclusive outcome. Cut-off read from the data, not from the text of the source: active = activity change below about -50%; inconclusive = mostly about -30% to -49%; inactive = weaker than that. This excerpt belongs to a sample that is enriched for actives.
% is set by controls: 0 for no effect and ±100 for the full control effect.

The assay in a line: qHTS for Inhibitors of Inflammasome Signaling: IL-1-beta AlphaLISA Primary Screen. The following applies: THP-1 LPS/ATP IL-1B secretion, 16 h; at 57.5 µM, hits give low values. In outline:
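Secreted IL-1B measured by AlphaLISA bead assay after 16 h compound exposure of THP-1 cells; compounds (final up to 57.5 uM) added 1 h before LPS (250 ng/mL) and ATP (1.25 mM) stimulation; lower signal means less secretion.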
A general note: Quantitative high-throughput screening tests each substance at several concentrations.
As to `COc1cc(CCC(=O)N2CCN(c3ccccc3Cl)CC2)cc(OC)c1OC`, the activity change is 7.36% (inactive). Take `CC1=C(C(=O)N(C)C)CC(CC(=O)NCCN2CCOCC2)C(=O)N1Cc1ccccc1` (configuration not stated): the activity change was 17.7% (inactive). Regarding `O=C(COc1ccc(Cl)cc1)NCCS(=O)(=O)N1CCN(c2ccc(F)cc2)CC1`, the activity change is 0.652% (inactive). With `O=C(c1ccc(CS(=O)Cc2ccccc2Cl)o1)N1CCN(c2ccccc2)CC1` (configuration not stated) the figure was -50.4% (active); with `COC(=O)Cc1c(-c2[nH]c3ccccc3c2CC(=O)OC)[nH]c2ccccc12`, 0% (inactive); with `COc1cccc(C(O)c2ncc(-c3ccc4ccccc4c3)[nH]2)c1` (configuration not stated), 18.2% (inactive). With `CC(C)C[C@@H]1COc2cc(N3CCC[C@@H]3CO)ccc2S(=O)(=O)N1` the figure was 24.4% (inactive). With `c1cnc(NC2C3CC4CC(C3)CC2C4)nc1` (configuration not stated) the figure was 16.6% (inactive); with `Cc1nc2ccccc2nc1N/N=C/c1ccc(O)cc1O`, 144% (inactive). As for `CCc1cc2c(NC(Cc3ccccc3)C(=O)O)ncnc2s1` (configuration not stated), the activity change is 0% (inactive). The same measure for `O=c1oc2c(CN3CCCCC3)c(O)ccc2c2c1CCCCC2`: 11% (inactive); for `O=C(COC(=O)c1cc[n+]([O-])cc1)Nc1ccc(Cl)c(C(F)(F)F)c1`: 14.3% (inactive). The same measure for `O=C(CCC(=O)N1CCN(S(=O)(=O)c2ccc(Cl)cc2)CC1)NCc1cccc(C(F)(F)F)c1`: -52.1% (active); for `COc1ccc(/C=C/C2=CC(C)(C)NC(=S)N2)c(OC)c1`: -87.3% (active). For the molecule `CCN(CC)S(=O)(=O)c1ccc(N2CCOCC2)c(NC(=O)C(C)Oc2ccc(F)cc2)c1` (configuration not stated), the activity change is -2.11% (inactive). Turning to `O=C(NCc1cccc(C(F)(F)F)c1)c1cccc(S(=O)(=O)N2CCN(Cc3ccccc3)CC2)c1`, the activity change was 0% (inactive).

`C=CCN1C=C(C(=O)c2ccccc2)C(=O)CC1`: the activity change was 14% (inactive).

On to `CC[C@]1(c2ccccc2OC)C(=O)N(C(=O)OC)N1C(=O)OC`, for which the activity change is -76.7% (active).

Turning to `O=C(NCCCN1CCOCC1)c1cn(-c2ccccc2)nc1-c1ccc(F)cc1`, the activity change was -7.44% (inactive).

With `CC(C)(C)c1cc(P(=O)(c2ccccc2)c2ccccc2)ccc1O`, the activity change was -66.1% (active).

Consider `COc1ccc(-c2nc3ccccc3c(=O)n2CCc2ccc(O)cc2)cc1`, for which the activity change is -13% (inactive). Regarding `Cc1ccc(NC(=O)CN(C)Cc2ccc(F)cc2)c([N+](=O)[O-])c1`, the activity change is -62.3% (active). For the molecule `CC1CCCC(C)N1C(=O)CN1CCN(c2nc(-c3ccc(F)cc3)cs2)CC1` (configuration not stated), the activity change is -52.3% (active). The same measure for `CCC/C(C)=N\Nc1nc2c(c(=O)n(C)c(=O)n2C)n1C`: 6.47% (inactive); for `Cc1ccc(C(=O)CSc2ccccc2C(=O)O)cc1`: 5.18% (inactive).

As to `COC(=O)c1cc2n(n1)CCCNC2=O`, the activity change is -12.8% (inactive).

In the case of `CCOc1ccccc1NS(=O)(=O)c1c[nH]c(C(=O)OC)c1`, the activity change is 5.96% (inactive). With `CCCOc1ccc(F)cc1-c1cc(C(=O)Nc2ccc(F)cc2)[nH]n1` the figure was 3.22% (inactive). With `O=S1(=O)CC(N2CCN(CCO)CC2)CN1C1CCCC1` (configuration not stated) the figure was -8.55% (inactive); with `COc1ccc(C(O)C(O)(C(=O)OC(C)C)c2ccc(C)cc2)cc1` (configuration not stated), -21% (inactive); with `CCn1cc(CN2CCC(C(=O)Nc3cccc(-c4cccc(Cl)c4)c3)CC2)cn1`, -79.5% (active).

On to `COC(=O)CCCCCN1C(=O)NC(c2ccc(-c3ccccc3)cc2)C(C(=O)OCc2ccccc2)=C1C` (configuration not stated), for which the activity change was -1.28% (inactive).

With `Cc1cccc(C)c1NC(=O)CNC(=O)c1ccc(N2CCOCC2)c([N+](=O)[O-])c1`, the activity change was -0.22% (inactive). The same measure for `Cc1ccc(NC(=O)c2cnc(SCC(=O)NCC3CCCO3)n(C)c2=O)cc1` (configuration not stated): -103% (active); for `Cc1ccc(OCC(=O)Nc2ccccc2C(=O)NC2CC2)cc1C`: 0% (inactive); for `CCC(=O)c1ccc(OCC(O)CN2CCN(c3cccc(C(F)(F)F)c3)CC2)cc1` (configuration not stated): -11.4% (inactive). With `C[C@@H]1CN([C@H](C)CO)C(=O)CCCn2cc(nn2)CO[C@H]1CN(C)S(=O)(=O)c1ccc(Oc2ccccc2)nc1`, the activity change was 17.8% (inactive). In the case of `COC(=O)C1C(=O)NCC1c1ccc(OC)cc1` (configuration not stated), the activity change was 5.62% (inactive). For the molecule `COc1c(C)cc(C(O)c2ncc(-c3cccc(C(F)(F)F)c3)[nH]2)cc1C` (configuration not stated), the activity change was -19.6% (inactive). With `COc1ccc(C(=O)N2CCCN(C)CC2)c(OC)c1` the figure was 33.4% (inactive). With `Cc1cc2nc(-c3ccc(Cl)cc3)c(Cc3cccc(F)c3)n2c(C)c1Br` the figure was 0% (inactive); with `O=C(C[n+]1ccc2c(c1)nnn2-c1ccccc1)c1ccc(Cl)cc1`, -56.5% (active). As for `O=C(N/N=C\c1ccc(Br)cc1)c1ccc(Cn2cccn2)o1`, the activity change is -3.71% (inactive). With `Cc1cccc(C)c1NC(=O)C(c1ccccc1)N1CC(=O)Nc2ccccc21` (configuration not stated) the figure was -11% (inactive). For `Cc1sc2ncnc(SCC(=O)NC3CCS(=O)(=O)C3)c2c1C` (configuration not stated), the activity change was -4.05% (inactive). The same measure for `COc1ccc(C(C(=O)NCc2ccccc2)n2c(=O)c(-c3ccccc3)nc3ccccc32)cc1` (configuration not stated): -6.01% (inactive); for `Cc1cc2cc3n(c2nn1)N=C(Cl)CC3`: -81.1% (active). The same measure for `Cc1ccc(NC(=O)CCCNC(=O)c2ccc(Cl)cc2)cc1S(=O)(=O)N1CCCCC1`: -6.38% (inactive).

Take `CCN(CCCNC(=O)CCn1c(=O)[nH]c2ccsc2c1=O)c1ccccc1`: the activity change is -7.98% (inactive). With `Cc1nn(Cc2ccc(Cl)cc2)c(Cl)c1/C=N/NC(=O)c1cccnc1` the figure was -70.6% (active); with `CC1Oc2ccccc2N(Cc2cccnc2)C1=O` (configuration not stated), -12.7% (inactive). As for `COc1cc(C=C(OC(C)=O)c2ccc3c(c2)OCO3)cc(OC)c1OC`, the activity change was 24.5% (inactive). With `C[C@@H]1ON(C)[C@H]2C[C@H]3c4cc(N5CCN(C)CC5)ccc4CCN3C(=O)[C@@H]12` the figure was -12.3% (inactive); with `COC(=O)c1ccccc1N=Nc1c(C)[nH][nH]c1=O`, 1.34% (inactive); with `CC1(C(=O)NCc2cccc3ccccc23)CCN1Cc1ccc(-c2ccccc2)o1` (configuration not stated), -22.3% (inactive). Consider `CC[C@]12c3[nH]c4cc(CCC(=O)N(C)C)ccc4c3CCN1C(=O)[C@@H](CC(=O)NCCCN(C)C)C[C@@H]2C(=O)N1CCN(C(=O)c2ccco2)CC1`, for which the activity change is 0% (inactive). With `O=C1NC[C@H](CCCCN2C[C@H](Cc3ccc(O)cc3)N(CC3CCCCC3)C(=O)C2=O)N(CCc2ccccc2)C1=O` the figure was 4.81% (inactive). The same measure for `O=C(O)CCn1cc(/C=C/C(=O)c2ccc(Cl)cc2)c(-c2cccc(Br)c2)n1`: -96.6% (active); for `NS(=O)(=O)c1ccc(CCNS(=O)(=O)c2cccc3cccnc23)cc1`: 7.82% (inactive). The same measure for `CSCCC(NC(=O)c1ccccc1)C(=O)N1CCCCCCC1` (configuration not stated): -20.8% (inactive); for `O=C(CSc1nnnn1-c1ccccc1)NCc1ccco1`: 2.34% (inactive). Turning to `Cc1nnc(SC(C)C(=O)c2c[nH]c3ccccc23)n1C1CC1` (configuration not stated), the activity change is 0% (inactive). Consider `COc1ccc2nc(/N=C(\N)NC(=O)Nc3ccccc3)nc(C)c2c1`, for which the activity change was -80.5% (active). As for `O=C(COC(=O)Cn1cnc2ccccc2c1=O)NCc1ccccc1Cl`, the activity change is 12.2% (inactive).

As to `COc1ccc(OCC(O)CNC(=O)Nc2ccc(Cl)cc2)cc1` (configuration not stated), the activity change is 5.19% (inactive).

On to `CCOCCCn1c(NN)nc2ccccc2c1=O`, for which the activity change is -13.8% (inactive). With `CN(Cc1ccccc1)C(=O)COC(=O)/C=C/c1ccc2c(c1)OCO2` the figure was -60.4% (active); with `O=C1NC[C@H](CCCCN2CCN(CCc3ccccc3)C(=O)C2=O)N(CC2CCCCC2)C1=O`, -14.3% (inactive). For the molecule `Cn1c(SCC(=O)c2ccccc2)ncc(C(=O)Nc2ccc(F)cc2)c1=O`, the activity change is -2.98% (inactive). With `C=CC[C@H](CC(=O)N(CCO)Cc1ccccc1)C(=O)N[C@@H](COC(=O)[C@@H](CC=C)Cc1ccc(F)cc1)Cc1ccccc1` the figure was -67.6% (active); with `CC1=C(C(=O)N2CCOCC2)CC(CC(=O)NCc2cccs2)C(=O)N1CCCN1CCCC1=O` (configuration not stated), 2.1% (inactive).

Take `CCOc1ccccc1-c1cc(C(=O)N2CCOCC2)c2ccccc2n1`: the activity change is -12% (inactive). Regarding `COc1ccc(CN(C)C(=O)Cc2c[nH]c3ccccc23)c(OC)c1OC`, the activity change is 5.58% (inactive). The same measure for `COc1ccc(Cn2c(=S)[nH]c3cc(C(=O)N4CCCCC4)ccc3c2=O)cc1`: 11.3% (inactive); for `CN(C)C(=O)c1nc2ccc(Cl)cn2c1CNCc1cccc(OC(F)(F)F)c1`: 32.2% (inactive); for `CC1(c2ccccc2)NC(=O)N(CC(=O)Nc2cc(Cl)ccc2N2CCOCC2)C1=O` (configuration not stated): 1.47% (inactive). Consider `Cc1cc(Br)ccc1NC(=O)CCCOc1cc(=O)n(C)c2ccccc12`, for which the activity change is -13.4% (inactive). The same measure for `O=[N+]([O-])c1ccccc1Nc1ccc(O)cc1`: -11.5% (inactive); for `CCCCN(C)CCNC(=O)CSCc1ccc(C)cc1`: 16.4% (inactive); for `COc1ccc(N)c(C)c1`: -25.8% (inactive).

`COc1ccccc1NC(=O)/C=C/C(N)=O`: the activity change was -100% (active). With `O=C(Nc1cccc(-c2cscn2)c1)C1CCN(Cc2ccsc2)CC1` the figure was -28.7% (inactive). The same measure for `CCCCCn1nnnc1C1c2ccccc2C(=O)N1Cc1ccco1` (configuration not stated): 0% (inactive). With `O=C(CN(C(=O)CCC(=O)Nc1nccs1)c1ccc(F)cc1)NCc1ccc2c(c1)OCO2`, the activity change is -10.1% (inactive).

On to `Cc1cc2c(cc1C)N(Cc1ccccc1)C1=NCCCN12`, for which the activity change is -58.1% (active). Take `CC(=O)c1ccc(Oc2cc(C)nc(-n3nc(C)cc3C)n2)cc1`: the activity change is 46.7% (inactive). The same measure for `Nn1cnnc1N/N=C/c1cc([N+](=O)[O-])c(Cl)cc1Cl`: -61.8% (active).
